Experimental data: PubChem BioAssay AID1159580 (chemical genetic matrix, 2015)
About 2,000 (36%) of roughly 5,500 compounds were called active. Another 18% or so got no clear call; they are omitted. This is one part of the list. Values without a mark were called inactive. Rule as the data show it: active = normalized growth mostly below about 0.91 (no sharp cut-off); inconclusive = no clear call, values can overlap the other calls; inactive = mostly above about 0.92.

Assay: chemical genetic growth profiling, strain panel (AID 1159580);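 also: tested at 20 µM; growth read once vehicle control cultures reached saturation at 30 °C; 1 = growth at the plate median or of vehicle wells; lower values mean less growth of the strain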
Details: growth OD
[1] = S. cerevisiae deletion strains, locus YAL013W, strain DEP1, active compounds read low
[2] = S. cerevisiae deletion strains, locus YBR229C, strain ROT2, active compounds read low
[3] = S. cerevisiae deletion strains, locus YDL101C, strain DUN1, active compounds read low
[4] = S. cerevisiae deletion strains, locus YDR150W, strain NUM1, active compounds read low
[5] = S. cerevisiae deletion strains, locus YEL061C, strain CIN8, active compounds read low
[6] = S. cerevisiae deletion strains, locus YGR078C, strain PAC10, active compounds read low
[7] = S. cerevisiae deletion strains, locus YHR030C, strain SLT2, active compounds read low
[8] = S. cerevisiae deletion strains, locus YJR043C, strain POL32, active compounds read low
[9] = S. cerevisiae deletion strains, locus YJR075W, strain HOC1, active compounds read low
[10] = S. cerevisiae deletion strains, locus YLR039C, strain RIC1, active compounds read low
[11] = S. cerevisiae deletion strains, locus YLR262C, strain YPT6, active compounds read low
[12] = S. cerevisiae deletion strains, locus YMR263W, strain SAP30, active compounds read low
[13] = S. cerevisiae deletion strains, locus YMR307W, strain GAS1, active compounds read low
[14] = S. cerevisiae deletion strains, locus YNL128W, strain TEP1, active compounds read low
[15] = S. cerevisiae deletion strains, locus YNL153C, strain GIM3, active compounds read low
[16] = S. cerevisiae deletion strains, locus YNL322C, strain KRE1, active compounds read low
[17] = S. cerevisiae deletion strains, locus YOL006C, strain TOP1, active compounds read low
[18] = S. cerevisiae deletion strains, locus YPL055C, strain LGE1, active compounds read low
[19] = S. cerevisiae deletion strains, locus YPL241C, strain CIN2, active compounds read low
[20] = S. cerevisiae strains, strain wild type, active compounds read low
[21] = S. cerevisiae deletion strains, locus YAL040C, strain CLN3, active compounds read low
[22] = S. cerevisiae deletion strains, locus YCL061C, strain MRC1 (second series), active compounds read low
[23] = S. cerevisiae deletion strains, locus YDR363W, strain ESC2, active compounds read low
[24] = S. cerevisiae deletion strains, locus YER002W, strain NOP16, active compounds read low
[25] = S. cerevisiae deletion strains, locus YNL175C, strain NOP13, active compounds read low
[26] = S. cerevisiae deletion strains, locus YNL197C, strain WHI3, active compounds read low
[27] = S. cerevisiae deletion strains, locus YNL224C, strain SQS1, active compounds read low
[28] = S. cerevisiae deletion strains, locus YOR083W, strain WHI5 (second series), active compounds read low

SMILES: COC(=O)CCC(=O)O[C@H]1CCC2(C)C(CCC3C2C(=O)[C@@H](O)C2(C)C3CC3OC4(CCC(C)CO4)[C@@H](C)C32)C1 (stereo partly drawn)
- normalized growth [1]: 0.991
- normalized growth (S. cerevisiae deletion strains, locus YBR021W, strain FUR4, active compounds read low): 1.01
- normalized growth [2]: 1.01
- normalized growth (S. cerevisiae deletion strains, locus YCL029C, strain bik1, active compounds read low): 0.997
- normalized growth (S. cerevisiae deletion strains, locus YDL035C, strain GPR1, active compounds read low): 0.993
- normalized growth (S. cerevisiae deletion strains, locus YDL074C, strain BRE1, active compounds read low): 0.997
- normalized growth [3]: 1.02
- normalized growth (S. cerevisiae deletion strains, locus YDL134C, strain PPH21, active compounds read low): 1
- normalized growth (S. cerevisiae deletion strains, locus YDL185W, strain tfp1, active compounds read low): 0.996
- normalized growth (S. cerevisiae deletion strains, locus YDL192W, strain arf1, active compounds read low): 1
- normalized growth (S. cerevisiae deletion strains, locus YDR101C, strain arx1, active compounds read low): 0.997
- normalized growth [4]: 1
- normalized growth (S. cerevisiae deletion strains, locus YDR162C, strain NBP2, active compounds read low): 1
- normalized growth (S. cerevisiae deletion strains, locus YDR318W, strain mcm21, active compounds read low): 0.996
- normalized growth (S. cerevisiae deletion strains, locus YDR388W, active compounds read low): 0.994
- normalized growth (S. cerevisiae deletion strains, locus YDR502C, strain sam2, active compounds read low): 1
- normalized growth [5]: 1.01
- normalized growth (S. cerevisiae deletion strains, locus YER110C, active compounds read low): 0.996
- normalized growth (S. cerevisiae deletion strains, locus YER155C, strain BEM2, active compounds read low): 1.01
- normalized growth (S. cerevisiae deletion strains, locus YER167W, strain BCK2, active compounds read low): 1.02
- normalized growth (S. cerevisiae deletion strains, locus YGL078C, strain dbp3, active compounds read low): 0.991
- normalized growth (S. cerevisiae deletion strains, locus YGL086W, strain mad1, active compounds read low): 1
- normalized growth (S. cerevisiae deletion strains, locus YGL248W, strain PDE1, active compounds read low): 1
- normalized growth [6]: 1.02
- normalized growth (S. cerevisiae deletion strains, locus YGR135W, strain pre9, active compounds read low): 1
- normalized growth (S. cerevisiae deletion strains, locus YGR229C, strain SMI1, active compounds read low): 1.01
- normalized growth (S. cerevisiae deletion strains, locus YGR252W, strain gcn5, active compounds read low): 0.963
- normalized growth [7]: 1.01
- normalized growth (S. cerevisiae deletion strains, locus YHR079C, strain IRE1 (second series), active compounds read low): 0.991
- normalized growth (S. cerevisiae deletion strains, locus YHR094C, strain hxt1, active compounds read low): 0.998
- normalized growth (S. cerevisiae deletion strains, locus YHR129C, strain ARP1, active compounds read low): 0.999
- normalized growth (S. cerevisiae deletion strains, locus YHR200W, strain rpn10, active compounds read low): 1
- normalized growth (S. cerevisiae deletion strains, locus YIL066C, strain RNR3, active compounds read low): 1.01
- normalized growth (S. cerevisiae deletion strains, locus YIL073C, strain SPO22, active compounds read low): 1
- normalized growth (S. cerevisiae deletion strains, locus YIL125W, strain kgd1, active compounds read low): 1.01
- normalized growth (S. cerevisiae deletion strains, locus YIR030C, strain dcg1, active compounds read low): 0.998
- normalized growth (S. cerevisiae deletion strains, locus YJL095W, strain BCK1, active compounds read low): 0.989
- normalized growth (S. cerevisiae deletion strains, locus YJL134W, strain LCB3, active compounds read low): 1.01
- normalized growth (S. cerevisiae deletion strains, locus YJL168C, strain set2, active compounds read low): 0.994
- normalized growth (S. cerevisiae deletion strains, locus YJL187C, strain SWE1 (second series), active compounds read low): 1
- normalized growth [8]: 1
- normalized growth [9]: 1.02
- normalized growth (S. cerevisiae deletion strains, locus YKL009W, strain mrt4, active compounds read low): 0.998
- normalized growth (S. cerevisiae deletion strains, locus YKL068W, active compounds read low): 0.999
- normalized growth (S. cerevisiae deletion strains, locus YKL085W, strain MDH1 (second series), active compounds read low): 0.996
- normalized growth (S. cerevisiae deletion strains, locus YKL085W, strain MDH1, active compounds read low): 0.996
- normalized growth (S. cerevisiae deletion strains, locus YKL190W, strain CNB1, active compounds read low): 1.01
- normalized growth (S. cerevisiae deletion strains, locus YKR001C, strain vps1, active compounds read low): 0.993
- normalized growth [10]: 0.996
- normalized growth (S. cerevisiae deletion strains, locus YLR058C, strain SHM2, active compounds read low): 1
- normalized growth (S. cerevisiae deletion strains, locus YLR102C, strain apc9, active compounds read low): 0.996
- normalized growth [11]: 0.984
- normalized growth (S. cerevisiae deletion strains, locus YLR268W, strain sec22, active compounds read low): 1
- normalized growth (S. cerevisiae deletion strains, locus YLR330W, strain CHS5, active compounds read low): 1.01
- normalized growth (S. cerevisiae deletion strains, locus YLR342W, strain FKS1 (second series), active compounds read low): 1.02
- normalized growth (S. cerevisiae deletion strains, locus YLR371W, strain rom2, active compounds read low): 1
- normalized growth (S. cerevisiae deletion strains, locus YLR418C, strain cdc73, active compounds read low): 0.982
- normalized growth (S. cerevisiae deletion strains, locus YML016C, strain PPZ1, active compounds read low): 1.01
- normalized growth (S. cerevisiae deletion strains, locus YML032C, strain rad52, active compounds read low): 1.01
- normalized growth (S. cerevisiae deletion strains, locus YML124C, strain tub3, active compounds read low): 0.998
- normalized growth (S. cerevisiae deletion strains, locus YMR078C, strain ctf18, active compounds read low): 0.994
- normalized growth (S. cerevisiae deletion strains, locus YMR223W, strain ubp8, active compounds read low): 1
- normalized growth [12]: 1.03
- normalized growth [13]: 0.997
- normalized growth (S. cerevisiae deletion strains, locus YNL067W, strain RPL9B, active compounds read low): 1.01
- normalized growth [14]: 1.01
- normalized growth [15]: 1.01
- normalized growth (S. cerevisiae deletion strains, locus YNL233W, strain BNI4, active compounds read low): 1
- normalized growth (S. cerevisiae deletion strains, locus YNL250W, strain rad50, active compounds read low): 0.999
- normalized growth (S. cerevisiae deletion strains, locus YNL271C, strain bni1, active compounds read low): 0.995
- normalized growth (S. cerevisiae deletion strains, locus YNL298W, strain CLA4, active compounds read low): 0.985
- normalized growth (S. cerevisiae deletion strains, locus YNL307C, strain MCK1, active compounds read low): 0.997
- normalized growth [16]: 1.01
- normalized growth (S. cerevisiae deletion strains, locus YNR052C, strain pop2, active compounds read low): 1
- normalized growth [17]: 0.943
- normalized growth (S. cerevisiae deletion strains, locus YOL012C, strain htz1): 1.03
- normalized growth (S. cerevisiae deletion strains, locus YOL147C, strain pex11, active compounds read low): 1
- normalized growth (S. cerevisiae deletion strains, locus YOR061W, strain CKA2, active compounds read low): 1
- normalized growth (S. cerevisiae deletion strains, locus YOR069W, strain VPS5, active compounds read low): 1.01
- normalized growth (S. cerevisiae deletion strains, locus YOR136W, strain idh2, active compounds read low): 1
- normalized growth (S. cerevisiae deletion strains, locus YOR144C, strain elg1, active compounds read low): 0.996
- normalized growth (S. cerevisiae deletion strains, locus YOR184W, strain ser1, active compounds read low): 1.01
- normalized growth (S. cerevisiae deletion strains, locus YOR316C, strain cot1, active compounds read low): 1
- normalized growth [18]: 1.03
- normalized growth [19]: 1
- normalized growth (S. cerevisiae deletion strains, locus YPR119W, strain clb2, active compounds read low): 0.988
- normalized growth (S. cerevisiae deletion strains, locus YPR141C, strain kar3, active compounds read low): 0.997
- normalized growth (S. cerevisiae deletion strains, locus YPR163C, strain tif3, active compounds read low): 0.998
- normalized growth (S. cerevisiae deletion strains, locus YPR167C, strain met16, active compounds read low): 1
- normalized growth (S. cerevisiae deletion strains, strain wtn01, active compounds read low): 1
- normalized growth [20]: 1.04

SMILES: O=C1Nc2ccc(I)cc2/C1=C/c1cc(Br)c(O)c(Br)c1
- normalized growth [21]: 0.966
- normalized growth [22]: 0.995
- normalized growth [4]: 0.953
- normalized growth [23]: 0.942
- normalized growth [24]: 1.01
- normalized growth [6]: 0.919
- normalized growth [9]: 0.979
- normalized growth [12]: 0.991
- normalized growth [15]: 0.666 (active)
- normalized growth [25]: 0.922
- normalized growth [26]: 0.97
- normalized growth [27]: 0.993
- normalized growth [28]: 0.665 (active)

SMILES: COc1ccc(C=C2C(=O)NC(=S)NC2=O)cc1Br
- normalized growth [1]: 1.02
- normalized growth [2]: 1.03
- normalized growth [3]: 1
- normalized growth [4]: 0.946
- normalized growth [5]: 0.992
- normalized growth [6]: 0.995
- normalized growth [7]: 1.01
- normalized growth (S. cerevisiae deletion strains, locus YHR087W, strain rtc3, active compounds read low): 0.984
- normalized growth [8]: 0.998
- normalized growth [9]: 1
- normalized growth [10]: 1.07
- normalized growth (S. cerevisiae deletion strains, locus YLR058C, strain SHM2 (second series), active compounds read low): 1
- normalized growth (S. cerevisiae deletion strains, locus YLR085C, strain ARP6, active compounds read low): 1.01
- normalized growth [11]: 1.06
- normalized growth (S. cerevisiae deletion strains, locus YML094W, strain GIM5, active compounds read low): 1
- normalized growth (S. cerevisiae deletion strains, locus YMR219W, strain ESC1, active compounds read low): 1.01
- normalized growth [12]: 0.928
- normalized growth [14]: 1
- normalized growth [15]: 0.965
- normalized growth (S. cerevisiae deletion strains, locus YNL298W, strain CLA4 (second series), active compounds read low): 1
- normalized growth [16]: 1.01
- normalized growth (S. cerevisiae deletion strains, locus YNR030W, strain Alg12, active compounds read low): 0.997
- normalized growth [17]: 1.01
- normalized growth [18]: 0.884
- normalized growth [19]: 1.02
- normalized growth (S. cerevisiae deletion strains, locus YPR135W, strain CTF4, active compounds read low): 0.968
- normalized growth [20]: 1.01

SMILES: CCO/C([O-])=N/c1c[n+](N2CCOCC2)no1
- normalized growth [21]: 0.99
- normalized growth [22]: 0.99
- normalized growth [23]: 1.02
- normalized growth [24]: 1
- normalized growth [12]: 0.98
- normalized growth [13]: 0.996
- normalized growth [14]: 1.01
- normalized growth [25]: 1
- normalized growth [26]: 0.984
- normalized growth [27]: 1.01
- normalized growth [28]: 0.995
- normalized growth [19]: 0.968
